Bioassay records deposited in PubChem BioAssay by National Center for Advancing Translational Sciences (NCATS).
Compounds with a hit are over-represented: about 2.7% of the library has one in this group of screens.
GLP1R ag: qHTS of GLP-1 Receptor Agonists; HEK293 GLP-1R CRE-luciferase, luminescence, 4-6 h; cells express a hypersensitive GLP-1R form; actives 0.007% (n = 380,000); Glucagon-like peptide 1 receptor (Homo sapiens), P43220; Potency, µM (highest dose often 45.6 µM), without a hit: at the top dose activation, actives largely listed as activators; also: % of control where 0% means no effect
rTrxR1 inhibitor: qHTS Assay for Inhibitors of Mammalian Selenoprotein Thioredoxin Reductase 1 (TrxR1): qHTS. Thioredoxin reductase 1, cytoplasmic (Rattus norvegicus), O89049. recombinant rTrxR1, NADPH fluorescence consumption, selenite substrate. Potency, µM (series often up to 114 µM), for inactives: at the top dose activity change, negative = inhibition, hits mostly inhibitors. actives 1% (n = 390,000). AID 588453, 2011; also: % is scaled to controls: 0 for no effect and ±100 for the full control effect; nearly all actives have a fitted effect of over 65% in size
Target sequence (O89049 whole entry, looked up): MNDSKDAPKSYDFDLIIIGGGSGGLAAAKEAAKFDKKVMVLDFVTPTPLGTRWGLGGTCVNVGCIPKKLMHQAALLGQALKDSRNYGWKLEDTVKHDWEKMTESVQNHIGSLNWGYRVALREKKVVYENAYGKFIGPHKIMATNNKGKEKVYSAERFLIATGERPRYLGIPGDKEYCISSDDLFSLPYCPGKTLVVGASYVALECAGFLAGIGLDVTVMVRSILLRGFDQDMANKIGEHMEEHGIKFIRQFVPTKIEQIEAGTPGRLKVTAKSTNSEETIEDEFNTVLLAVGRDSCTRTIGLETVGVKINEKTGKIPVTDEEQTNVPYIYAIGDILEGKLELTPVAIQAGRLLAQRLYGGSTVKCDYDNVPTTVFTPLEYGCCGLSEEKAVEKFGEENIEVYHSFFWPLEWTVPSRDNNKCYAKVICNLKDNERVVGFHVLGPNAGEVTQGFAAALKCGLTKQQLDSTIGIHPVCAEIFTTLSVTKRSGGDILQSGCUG
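Rat TrxR1 (90 nM in the dispensed reagent) was pre-reduced with 400 uM NADPH for 5 min at room temperature, then incubated with compound for 15 min. After 400 uM selenite was added, NADPH fluorescence (Ex 340/Em 450 nm) was followed for 8 min.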
TrxR1 substrate: qHTS Assay for Substrates of Mammalian Selenoprotein Thioredoxin Reductase 1 (TrxR1): qHTS; Thioredoxin reductase 1, cytoplasmic (Rattus norvegicus), O89049; purified TrxR1 substrate turnover, NADPH consumption readout; Potency, µM (titrated, usually from 114 µM), for the others: at the top dose activity change, negative = substrate turnover; actives 0.01% (n = 390,000); AID 588456, 2011; also: % is scaled to controls: 0 for no effect and ±100 for the full control effect; nearly all actives have a fitted effect of over 50% in size
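Rat TrxR1, dispensed at 90 nM, was prereduced with 400 uM NADPH (final) for 5 min at ~22 deg C, then incubated with compound 15 min before 400 uM selenite. A first-read NADPH fluorescence drop versus no-compound background flagged substrates.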
GLP1R cytotox: qHTS of GLP-1 Receptor Inverse Agonists: Cytotox Screen; HEK293 cAMP-luciferase reporter cells, luminescence, 24 h; actives 0.13% (n = 410,000); AID 624418, 2012; Potency, µM (doses to about 38.3 µM), inactives show at the top dose activity change, negative = inhibition, most hits filed as inhibitors;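 also: loss of luciferase light is scored as toxicity; % is scaled to controls: 0 for no effect and ±100 for the full control effect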
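Here, cytotoxicity is scored as loss of luminescence. The MLSMR collection was tested on cells seeded in medium containing 10% Nu serum, with a 24 hr compound exposure preceded by 12 hours of culture.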
IDH1 R132H inh: qHTS for Inhibitors of mutant isocitrate dehydrogenase 1 (IDH1): qHTS. Potency, µM (doses to about 76.6 µM), without a hit: at the top dose activity change, negative = inhibition, usual class: inhibitors. actives 0.093% (n = 390,000). AID 602179, 2012. IDH1-R132H enzyme, NADPH consumption, diaphorase/resazurin fluorescence. Isocitrate dehydrogenase [NADP] cytoplasmic (Homo sapiens), O75874; also: % is scaled to controls: 0 for no effect and ±100 for the full control effect; nearly all actives have a fitted effect of over 65% in size
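IDH1-R132H (0.5 ug/mL dispensed) in pH 7.5 Tris buffer was preincubated 30 min with compound, then given a substrate mix of 0.016 mM NADPH and 2 mM alpha-KG for 80 min at room temperature; remaining NADPH was read by diaphorase/resazurin fluorescence.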
GLP1R inv ag: qHTS of GLP-1 Receptor Inverse Agonists (Inhibition Mode). Glucagon-like peptide 1 receptor (Homo sapiens), P43220. AID 624417, 2012. Potency, µM (titrated, usually from 38.3 µM), for inactives: at the highest dose activity change, negative = inhibition, hits mostly inhibitors. actives 1.6% (n = 410,000). HEK293 GLP-1R CRE-luciferase, luminescence, 24 h; GLP-1R form is constitutively active; also: % is scaled to controls: 0 for no effect and ±100 for the full control effect; nearly all actives have a fitted effect of over 55% in size
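Cells are plated, allowed 12 hours at 37 deg C, then treated with compounds for 24 hr before luciferase detection reagent is added and luminescence is read after 12 min at room temperature. The HEK293 line carries constitutively active GLP-1R with a cAMP-responsive reporter.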
* = called active by the depositor; i = inactive; ? = inconclusive; / = not tested or not shown; [ ] = another dose, or the depositor's remark. Calls follow the shape of the dose curve; as a rule, active = well fitted curve in the direction sought with a large enough effect; inconclusive = small, poorly fitted or top-dose-only effect, or another doubt; inactive = no such curve, though single readings can be large; an effect the other way counts as inactive or inconclusive. Potency is read from the fitted curve at half-maximal effect.

SMILES | GLP1R ag | rTrxR1 inhibitor | TrxR1 substrate | GLP1R cytotox | IDH1 R132H inh | GLP1R inv ag
COc1ccc(NC(=O)COc2ccc(S(=O)(=O)NC3CCCCC3)cc2)c(OC)c1 | / | 13.9% | -3.8% | 0.8% | 0.0% | 7.0%
Oc1ccc(F)c2cccnc12 | 1.9% | 25.9%[57.1 µM] | -10.9%[57.1 µM] | ? | 15.6% | ?
CCOC(=O)Cn1nc(C)c(NC(=O)COc2ccc(Cl)cc2C)c1C | / | ? | -5.3% | 0.0% | / | -25.8%
CCCOc1ccccc1N1C(=O)CC(N(O)c2ccccc2)C1=O (configuration not stated) | 7.4% | -11.9% | 4.1%[57.1 µM] | -2.1% | 5.5% | -14.1%
O=Cc1[nH]c2ccccc2c1N(C(=O)CCl)c1ccc([N+](=O)[O-])cc1 | 7.4% | 11.2µM* | -6.0% | ? | -3.6% | ?
COc1ccc(S(=O)(=O)N2CCc3ccccc32)cc1C(=O)Nc1cccnc1 | 10µM* | -1.1% | -0.8% | -6.8% | 7.5% | 64.6%
COC(=O)C1N2C(=O)N(C)[C@H](C(=O)OC)[C@H]2SC1(C)C (some centres not stated) | / | 10.1% | -6.1% | / | / | /
Cc1ccc(S(=O)(=O)NN=C2C3CC4CC(C3)CC2C4)cc1[N+](=O)[O-] | -0.8% | 15.2% | 4.7% | 24.1% | 4.9% | 10.7%
CCN(CC)c1ccc(NC(=O)CN2CCN(c3ccc(F)cc3)CC2)cc1 | -1.1% | 5.8%[57.1 µM] | 12.2%[57.1 µM] | -3.2% | 8.1% | 10µM*
Cc1cccc(-c2nc(CS(=O)CC(=O)N3CCc4ccccc4C3)c(C)o2)c1 (configuration not stated) | 1.1% | 12.6µM* | 10.1%[57.1 µM] | -7.5% | 1.9% | -15.4%
COc1cc(Cl)c(C)cc1Nc1ncnc2c1nc1n2CCCC1 | / | 0.6% | -2.9% | 1.7% | 9.6% | 5.0%
CN(C)c1ccc(/C=C/c2c(F)cnc3ccccc23)cc1 | / | 3.0% | -0.8% | / | / | /
Cc1cccc(CC(=O)NCCc2csc(-c3ccc(C(F)(F)F)cc3)n2)c1 | / | 21.0%[57.1 µM] | 7.8%[57.1 µM] | -6.7% | 6.0% | ?
COc1ccc(-c2c(-c3ccc4c(c3)OCO4)noc2-c2ccsc2)cn1 | / | 18.1% | 1.3% | / | / | /
O=C(c1ccc(N2CCCC2)c([N+](=O)[O-])c1)N1CCN(S(=O)(=O)c2ccc(Cl)cc2)CC1 | -10.4% | -0.6% | -8.0% | -9.9% | -1.0% | 10µM*
Cc1cc(C)c2[nH]c(O)c(N=NC(=S)NCC3CCCO3)c2c1 (configuration not stated) | 10.8% | -4.6% | -2.3% | 8.91µM* | 0.5% | ?
CC(C)CC(=O)NC(NC(=S)Nc1cccc2cccnc12)C(Cl)(Cl)Cl (configuration not stated) | -19.2% | 32.5% | 19.0% | -16.7% | 2.3% | 7.94µM*
Cc1ccc(S(=O)(=O)N(CC(=O)N2CCc3ccccc3C2)c2ccc(C)c(C)c2)cc1 | / | 14.3% | -2.7% | -9.5% | 5.6% | 11.2µM*
Cc1cc(OCC(=O)N(C)Cc2ccccc2)ccc1Br | 3.5% | 12.3% | 1.1% | 4.2% | 1.6% | 10µM*
Cc1ccc(-c2nc(CS(=O)CC(=O)NC3CCCCC3)c(C)o2)cc1 (configuration not stated) | -3.2% | ? | 0.2% | -9.2% | 0.0% | ?
Cc1oc(-c2ccc(Cl)cc2)nc1CS(=O)CC(=O)NC1CCCCC1 (configuration not stated) | -9.1% | 25.1µM* | 14.5% | 2.6% | 3.1% | -17.1%
COc1ccc(Cn2nnnc2C(c2ccccc2OC)N2CCC(C(N)=O)CC2)cc1 (configuration not stated) | 14.1% | 11.3%[57.1 µM] | 6.7%[57.1 µM] | -15.4% | 2.0% | 10.0%
COc1cccc(C(=O)CC2(O)C(=O)N(Cc3ccccc3)c3ccccc32)c1 (configuration not stated) | / | -9.0% | -4.0% | -1.4% | -3.5% | 0.8%
COC(=O)NCC12CC3CC(C1)CC(CNC(=O)OC)(C3)C2 | 4.5% | 35.5µM* | 4.8% | 12.4% | -1.5% | -0.1%
COc1cc(Cl)nn(-c2ccccc2)c1=O | -0.2% | -7.0% | -3.1% | -7.8% | 2.0% | 0.5%
SMILES | GLP1R ag | rTrxR1 inhibitor | TrxR1 substrate | GLP1R cytotox | IDH1 R132H inh | GLP1R inv ag
CN(Cc1ccco1)C(=O)CCc1nc2sc3c(c2c(=O)[nH]1)CCCC3 | -2.3% | 17.8µM* | -3.0% | 21.6% | -5.4% | 7.0%
O=c1oc(-c2ccccc2)cc(Cl)c1Cl | -7.9% | 5.62µM* | 13.5%[57.1 µM] | ? | 2.0% | ?
CCOc1cc(CNc2ccc3c(c2)CCC3)ccc1O | 0.4% | ? | -18.1% | -23.0% | 8.4% | ?
CN(C)c1ccc(/C=C/c2c3ccccc3cc[n+]2[O-])cc1 | / | 3.2% | -5.4% | / | / | /
COc1ccc(C(=O)Nc2cccc(OC(=O)c3ccc(C)c(C)c3)c2)cc1 | -20.1% | 20.9%[57.1 µM] | -1.1%[57.1 µM] | -29.9% | 3.6% | ?
O=C1N[C@@H](Cc2ccccc2)C(=O)N2[C@@H]3N(S(=O)(=O)c4ccccc4)c4ccccc4[C@]3(Br)C[C@@H]12 | 2.0% | -11.5%[57.1 µM] | -1.4%[57.1 µM] | 16.4% | 7.6% | 10µM*
Cc1ccc(CN2CCN(C(=O)c3cccc4ccccc34)CC2)cc1 | 12.2% | 8.3% | -5.4% | -1.6% | 5.2% | 3.98µM*
CC1(C(=O)NCc2ccco2)Cc2c(-c3cccc(C(F)(F)F)c3)ccnc2O1 (configuration not stated) | 16.1% | / | / | ? | / | 2.24µM*
COc1ccccc1NC(=O)Cn1c(=O)c(CNc2ccccc2)cc2cc(OC)c(OC)cc21 | / | ? | 6.4% | -2.8% | -12.6% | 6.4%
Cc1ccc(-c2cn3c(n2)sc2cc(C(=O)NC4CCCCCC4)ccc23)c(C)c1 | / | 13.4% | 3.2% | 1.7% | 6.9% | 1.5%
O=C(Nc1ccc(F)cc1)c1ccc(C(=O)N2CCCC(O)C2)cc1 (configuration not stated) | -4.3% | 10µM* | 13.7%[57.1 µM] | -5.6% | -6.4% | -1.8%
CCn1c(NCc2cc(Br)ccc2NS(=O)(=O)c2ccc(C)cc2)nc2ccccc21 | -32.3% | 4.9%[57.1 µM] | -4.5%[57.1 µM] | -29.8% | 5.7% | 11.2µM*
CCOc1ccc(-n2c(C)nc3cc(C(=O)NC4CCCC4)ccc32)cc1 | / | 3.4%[57.1 µM] | -9.4%[57.1 µM] | -5.7% | -8.6% | ?
Cc1cccc(OCCSc2nc3ccccc3n2CC(=O)N2CCOCC2)c1 | / | 5.2% | 2.5% | -19.3% | / | -1.2%
